The record followed here is PubChem BioAssay.

Molecules are shown by their SMILES. Values without a mark were called inactive. Calls of active or inactive are those of the source. No rule for the calls is given here.

For the first assay, the target named is L-lactate dehydrogenase (Plasmodium falciparum (isolate CDC / Honduras)) (UniProt Q27743). Description: PfLDH activity inhibition – cell lysate, 3D7 strain, counter-screen for P. falciparum growth inhibition project (AID 2304).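 Also: 0% = vehicle and 100% = reference inhibitor.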 As to conditions: P. falciparum 3D7 crude extract, LDH APAD/NBT absorbance; at 2 µM; hits give high values.
Chain of L-lactate dehydrogenase (Plasmodium falciparum (isolate CDC / Honduras)) (Q27743 whole entry, looked up): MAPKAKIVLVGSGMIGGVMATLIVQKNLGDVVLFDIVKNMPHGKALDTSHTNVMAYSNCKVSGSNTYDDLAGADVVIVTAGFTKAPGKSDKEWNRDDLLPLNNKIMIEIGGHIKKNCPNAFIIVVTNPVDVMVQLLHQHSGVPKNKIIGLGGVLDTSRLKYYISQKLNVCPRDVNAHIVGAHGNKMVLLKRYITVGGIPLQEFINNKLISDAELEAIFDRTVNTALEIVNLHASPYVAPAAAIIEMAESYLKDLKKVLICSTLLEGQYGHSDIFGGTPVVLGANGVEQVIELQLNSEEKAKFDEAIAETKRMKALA
In the case of `CN1CCN(c2ccc3nccc(CCN4CCC(NCc5ccc6c(n5)NC(=O)CO6)CC4)c3n2)CC1`, the inhibition is -1%.

Regarding `CCCCNS(=O)(=O)c1ccc(NC(=O)c2cc([N+](=O)[O-])ccc2Cl)cc1`, the inhibition was -3%.

In the case of `OC(CNCc1ccccc1OCc1ccccc1)c1cccc(C(F)(F)F)c1` (centres undefined), the inhibition was -2%.

As to `CCc1c[nH]c2c(N(c3ccccc3)S(C)(=O)=O)cc(C(=O)N[C@@H](Cc3ccccc3)[C@H](O)CNC(C)(C)CCCC(C)C)cc12`, the inhibition is -1%.

On to `CC1(C)N=C(N)N=C(N)N1OCCCOc1cccc2ccccc12`, for which the inhibition was 4%.

For the molecule `Cc1cc(N[C@@H](Cc2ccccc2)C(=O)NC2CCCC2)nc(NCC2CCCCC2)n1`, the inhibition was 4%.

As for `COc1ccc(CNc2nc(NCc3ccc(C(F)(F)F)cc3)c3cc(OC)c(OC)cc3n2)cc1OC`, the inhibition is -3%.

Regarding `Clc1ccc(CNc2ccnc(NCCc3coc4ccccc34)n2)c(Cl)c1`, the inhibition was -3%.

With `COc1ccc2nccc([C@@H](O)CN3CCC(NC(=O)[C@@H]4Cc5ccccc5CN4C(=O)OC(C)(C)C)CC3)c2c1`, the inhibition is 4%.

System in a further assay: not listed separately
Description: inhibition of 3D7 malaria parasite growth – strain 3D7 (AID 2306).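 Also: 0% = DMSO wells and 100% = chloroquine plus artemisinin control wells.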 Particulars: P. falciparum 3D7 erythrocytic growth, LDH absorbance, 72 h; at 2 µM; hits give high values.
With `CC(=O)Nc1ccc(C(=O)Nc2cccc(-c3cccc(-c4nc5c(C)cccc5[nH]4)c3)c2)cn1`, the growth inhibition was 101% (active).

For the molecule `Nc1nc2c(c(=O)[nH]1)-c1cccc(Br)c1CC2`, the growth inhibition was 97% (active).

Consider `NC(=O)c1cccc(-n2ccc3cc(CNC4Cc5ccccc5C4)ccc32)c1`, for which the growth inhibition was 88% (active).

For `Cc1[nH]c(C)c(-c2ccc(OCc3cc(F)cc(F)c3)nc2)c(=O)c1Br`, the growth inhibition was 98% (active).

Turning to `C[C@@H]([C@@H](CCCCc1ccccc1)C(=O)N[C@H](C(=O)Nc1cccnc1)C(C)(C)C)N(O)C=O`, the growth inhibition was 98% (active).

Turning to `CCNC(=O)NC1CCN(Cc2c(-c3cccs3)nc3ccccc3c2C(=O)N[C@@H](C)C2CCCCC2)CC1`, the growth inhibition was 95% (active).

As to `Cc1[nH]c(C)c(-c2ccc(OCCCc3ccccn3)cc2)c(=O)c1Br`, the growth inhibition is 98% (active).

As to `Cn1cncc1C(=O)Nc1cccc(-c2csc(-c3nc4ccccc4[nH]3)c2)c1`, the growth inhibition is 102% (active).

Consider `FC(F)(F)c1ccc2nc(-c3cccc(-c4cccc(CN5CCN(c6ccncc6)CC5)c4)c3)[nH]c2c1`, for which the growth inhibition was 100% (active).

Turning to `CN(Cc1ccc(NC(=O)NC2CCN(C(=O)/C=C/c3ccc(Cl)c(Cl)c3)CC2)cc1)C1CCOCC1`, the growth inhibition is 96% (active).

As for `CC(=O)N1Cc2ccccc2C1=O`, the growth inhibition is 97% (active).

As for `O=C(Nc1cccc(-c2ccc(CN3CCCC3)cc2)c1)c1ccc(Cl)cc1`, the growth inhibition is 100% (active).

In the case of `Nc1nonc1-c1nc2c(-c3cccc(Cl)c3)nccc2n1CCCNC(=O)Cc1ccc(Cl)cc1`, the growth inhibition was 94% (active).

For `NC1CCN(c2cnn(Cc3cccc(NC(=O)Nc4ccc(-c5ccccc5)cc4)c3)c(=O)c2Cl)CC1`, the growth inhibition is 89% (active).

`COc1ccc(NC(=O)Nc2ccc(-c3ccc(-c4nc5c(C)cccc5[nH]4)s3)cc2)cc1`: the growth inhibition is 100% (active).

Turning to `Cc1cccc2[nH]c(-c3cccc(-c4ccc(NC(=O)c5ccoc5)cc4)c3)nc12`, the growth inhibition was 99% (active).

With `Cc1nc(-c2ccccc2)nc(N2CCN(C(=O)c3ccco3)CC2)c1Cc1ccccc1F`, the growth inhibition is 95% (active).

Turning to `CC(=O)N(Cc1nc(-c2cc(Cl)c(Cl)s2)cs1)c1c(C)cccc1C`, the growth inhibition was 98% (active).

Regarding `O=C(CSc1nc2ccccc2c(=O)n1CC1CCCO1)Nc1cc(C(F)(F)F)ccc1Cl` (centres undefined), the growth inhibition was 97% (active).

As to `CCCCCCCCn1c2c(c(=N)c3c1CCC3)CCCC2`, the growth inhibition was 101% (active).

With `O=[N+]([O-])c1ccc(C(O)CNCCc2ccccc2)cc1OCc1ccccc1` (centres undefined), the growth inhibition is 94% (active).

As for `O=C(c1cccc(-c2ccc(-c3nc4ccc(C(F)(F)F)cc4[nH]3)cc2)c1)N1CCCCC1CN1CCC(O)C1` (centres undefined), the growth inhibition was 92% (active).

Regarding `COc1ccc2nc(NC3=NC(c4ccccn4)(c4ccccn4)C(=O)N3C)[nH]c2c1`, the growth inhibition is 99% (active).

For `Cn1c(NC2CCN(CC3CCN(C(=O)/C=C/c4ccc(Cl)c(Cl)c4)CC3)CC2)nc2ccccc21`, the growth inhibition is 101% (active).

Take `O=C(Nc1ccc(Cl)c(C(F)(F)F)c1)N[C@H]1CCN(CCCCCNC(=O)[C@@H]2C[C@H]2c2ccc(Cl)c(Cl)c2)C1`: the growth inhibition was 94% (active).

Turning to `CN1CCc2cc(NS(=O)(=O)c3ccc(-c4ccc(Cl)s4)cc3)c(N3CCCCC3)cc2CC1`, the growth inhibition is 98% (active).

`CCc1sc(-c2ccc(C(C)(C)C)cc2)nc1C(=O)NCCCN1CCCC1=O`: the growth inhibition is 84% (active).

For the molecule `COc1cc2nc(N3CCC(CNC(=O)/C=C/c4cccc(C)c4)CC3)nc(N)c2cc1OC`, the growth inhibition was 101% (active).

Consider `c1cc(CN2CCc3ccccc3CC2)cc(-c2c[nH]c3nc(NC4CCCC4)ncc23)c1`, for which the growth inhibition is 99% (active).

With `O=C(Nc1ccc(OC2CCN(Cc3ccc(F)cc3)CC2)c(Cl)c1)c1ccc(F)cc1`, the growth inhibition is 97% (active).

On to `COc1cccc(OC2CCN(C(=O)c3cc(C(C)(C)C)nn3Cc3ccccc3)CC2)c1`, for which the growth inhibition was 102% (active).

Regarding `CN1CCN(c2ccc3nccc(CCN4CCC(NCc5ccc6c(n5)NC(=O)CO6)CC4)c3n2)CC1`, the growth inhibition was 97% (active).

For the molecule `CCCCNS(=O)(=O)c1ccc(NC(=O)c2cc([N+](=O)[O-])ccc2Cl)cc1`, the growth inhibition is 92% (active).

As to `OC(CNCc1ccccc1OCc1ccccc1)c1cccc(C(F)(F)F)c1` (centres undefined), the growth inhibition is 99% (active).

`CCc1c[nH]c2c(N(c3ccccc3)S(C)(=O)=O)cc(C(=O)N[C@@H](Cc3ccccc3)[C@H](O)CNC(C)(C)CCCC(C)C)cc12`: the growth inhibition was 98% (active).

Consider `CC1(C)N=C(N)N=C(N)N1OCCCOc1cccc2ccccc12`, for which the growth inhibition is 95% (active).

For `Cc1cc(N[C@@H](Cc2ccccc2)C(=O)NC2CCCC2)nc(NCC2CCCCC2)n1`, the growth inhibition is 101% (active).

`COc1ccc(CNc2nc(NCc3ccc(C(F)(F)F)cc3)c3cc(OC)c(OC)cc3n2)cc1OC`: the growth inhibition is 103% (active).

Turning to `Clc1ccc(CNc2ccnc(NCCc3coc4ccccc34)n2)c(Cl)c1`, the growth inhibition is 86% (active).

Consider `COc1ccc2nccc([C@@H](O)CN3CCC(NC(=O)[C@@H]4Cc5ccccc5CN4C(=O)OC(C)(C)C)CC3)c2c1`, for which the growth inhibition is 92% (active).
